# Assay results as given in PubChem BioAssay (EPA / NIEHS).
# Results filed as inconclusive are left out. Calls of active or inactive are those of the source. How the source made its calls: active means hit-call score of the fitted dose curve at least 0.9, where 1 is the maximum; inconclusive means response in the unintended direction; inactive means score below 0.9.
# Assays:
# [1] = ACEA_AR_agonist_AUC_viability: ACEA Biosciences xCELLigence Real-Time Cell Analysis on Androgen Receptor Agonism for Viability (AID 2283775);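 on AC50: viability read 80 hours after compound addition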
# Method in brief: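 Real-time impedance tracking of 22Rv1 growth, readings every 5 min for 5 h then hourly; area-under-curve viability endpoint at 80 hours, relative to DMSO. Compounds at eight concentrations, 1:4 steps, top 100 uM, n = 2.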
# [2] = ACEA_AR_antagonist_AUC_viability: ACEA Biosciences xCELLigence Real-Time Cell Analysis on Androgen Receptor Antagonism for Viability (AID 2283776);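 further: 22Rv1 human prostate cancer cells growing on impedance electrode plates; hits lower the growth signal relative to DMSO meaning cytotoxicity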
# Method in brief: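 Impedance read-out (RT-CES): area under growth curve at 80 h post-dose, loss of signal scored vs DMSO baseline. 22Rv1 cells; 8-pt 1:4 series, top 100 uM final, ≤0.5% DMSO; biological duplicate.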
# [3] = molecular target: Luciferin 4-monooxygenase (Photinus pyralis) (UniProt P08659); test: CCTE_Simmons_QuantiLum_inhib_2: CCTE's Firefly Luciferase Inhibition Assay, Simmons Lab (AID 2283767)
# Method in brief: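 Cell-free recombinant firefly luciferase (5 ng/well) in 200mM potassium phosphate with 1 mg/ml BSA, 30 min at 37C with 8 concentrations from 5 nM to 87.5 uM [final], 0.5% DMSO. Luminescence read after D-luciferin (150uM)/dATP (147uM) reagent injection, pH 7.8; triplicates.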
# [4] = STM_H9_NormalizedViability: Cytotoxicity Assessment at 120 hours in the Stemina devTOX quickPredict H9 human embryonic stem cell (hESC)-based Assay (AID 2283784)
# Method in brief: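 Pluripotent H9 hESCs were exposed, with chemical and media replaced every 24 h. Viability was read by CellTiter-Fluor fluorescence, background-corrected and normalized to the 0.1% DMSO neutral control per plate. Loss of signal was fitted.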
# [5] = tested on: zebrafish Androgen Receptor (AR), gene 100005148; test: ATG_zfAR_XSP1: Attagene TRANS-FACTORIAL Multi-Species (XSP1) HepG2 Assay for zebrafish Androgen Receptor (AR) (AID 2283771)
# Method in brief: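 HepG2 cells were transiently transfected with a zebrafish AR-GAL4 reporter system and partially stimulated with 3 nM 6-alpha-fluorotestosterone. Reporter mRNA was measured after 24 h dosing by RT-PCR with capillary electrophoresis, and gain-of-signal was fitted relative to DMSO.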
# [6] = molecular target: zebrafish Estrogen Receptor (ESR1), esr1 (gene 259252) (UniProt P57717); test: ATG_zfER1_XSP1: Attagene TRANS-FACTORIAL Multi-Species (XSP1) HepG2 Assay for zebrafish Estrogen Receptor (ESR1) (AID 2283772)
# Method in brief: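 HepG2 cells were transiently transfected with multiplexed GAL4-UAS reporter units driven by chimeric NR-GAL4 proteins, dosed for 24 h with 3 nM 6-alpha-fluorotestosterone present, and reporter mRNA quantified by RT-PCR and capillary electrophoresis versus DMSO.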
# [7] = tested on: zebrafish Estrogen Receptor (ESR2B), gene 317733; test: ATG_zfER2b_XSP1: Attagene TRANS-FACTORIAL Multi-Species (XSP1) HepG2 Assay for zebrafish Estrogen Receptor (ESR2B) (AID 2283773)
# Method in brief: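 HepG2 cells transiently transfected with GAL4-UAS reporter units for chimeric zebrafish ER2b-Gal4, with 3 nM 6-alpha-fluorotestosterone present; reporter mRNA measured 24 h after dosing by RT-PCR and capillary electrophoresis, gain versus DMSO.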
# [8] = tested on: frog Estrogen Receptor (ESR2), gene 100174814; test: ATG_frER2_XSP1: Attagene TRANS-FACTORIAL Multi-Species (XSP1) HepG2 Assay for frog Estrogen Receptor (ESR2) (AID 2283774)
# Method in brief: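 HepG2 cells transiently transfected with GAL4-UAS reporter units expressing chimeric frog ER-Gal4; 3 nM 6-alpha-fluorotestosterone present. After 24 h dosing, reporter mRNA quantified by RT-PCR and capillary electrophoresis; gain-of-signal fitted relative to DMSO.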
# [9] = tested on: zebrafish Estrogen Receptor (ESR2A), gene 317734; test: ATG_zfER2a_XSP1: Attagene TRANS-FACTORIAL Multi-Species (XSP1) HepG2 Assay for zebrafish Estrogen Receptor (ESR2A) (AID 2283778)
# Method in brief: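 HepG2 cells transiently transfected with GAL4-UAS reporter units driven by a zebrafish ESR2A–Gal4 chimera; 24 h compound exposure with 3 nM 6-alpha-fluorotestosterone present. Reporter mRNA measured by RT-PCR with fluorescent capillary electrophoresis, fitted positive versus DMSO.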
# [10] = molecular target: chicken Estrogen Receptor (ESR1), ESR1 (gene 396099) (UniProt P06212); test: ATG_chERa_XSP1: Attagene TRANS-FACTORIAL Multi-Species (XSP1) HepG2 Assay for chicken Estrogen Receptor (ESR1) (AID 2283779)
# Method in brief: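 HepG2 cells transiently transfected with GAL4-UAS reporter units for chimeric chicken ERα-Gal4, dosed 24 h with 3 nM 6-alpha-fluorotestosterone present. Reporter mRNA by RT-PCR and capillary electrophoresis; gain-of-signal fit versus DMSO.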
# [11] = molecular target: Estrogen receptor (Homo sapiens) (UniProt P03372); test: ATG_hERa_XSP1: Attagene TRANS-FACTORIAL Multi-Species (XSP1) HepG2 Assay for human Estrogen Receptor (ESR1) (AID 2283780)
# Method in brief: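 HepG2 cells transiently transfected with GAL4-UAS reporter units and chimeric NR-Gal4 constructs; 24 h after dosing, reporter mRNA quantified by RT-PCR and capillary electrophoresis. Medium contained 3 nM 6-alpha-fluorotestosterone; activity fitted as gain-of-signal versus DMSO.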
# [12] = tested on: turtle Estrogen Receptor (ESR1), gene 101933533; test: ATG_trERa_XSP1: Attagene TRANS-FACTORIAL Multi-Species (XSP1) HepG2 Assay for turtle Estrogen Receptor (ESR1) (AID 2283781)
# Method in brief: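 Turtle ERa as a GAL4 chimera in transiently transfected HepG2 cells; reporter mRNA quantified 24 h after dosing by RT-PCR and capillary electrophoresis. 3 nM 6-alpha-fluorotestosterone present; gain of signal versus DMSO.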
# [13] = ACEA_ER_AUC_viability: ACEA Biosciences xCELLigence Real-Time Cell Analysis on Estrogen Receptor Agonism for Viability (AID 2283782);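 further: continuous compound exposure with impedance area under curve over 80 h; hit means loss of impedance signal meaning reduced cell growth or viability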
# Method in brief: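 T47D cells preconditioned in phenol red-free RPMI with charcoal-stripped FBS, then dosed with 8-point 1:4 series from 100 uM (up to 0.5% DMSO). Impedance monitored up to ~80 h; area-under-curve loss versus DMSO taken as viability.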
# [14] = molecular target: AR (gene 367) (UniProt P10275); test: ACEA_AR_antagonist_80hr: ACEA Biosciences xCELLigence Real-Time Cell Analysis on Androgen Receptor Antagonism for Proliferation (AID 2283787);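 further: 22Rv1 human prostate cancer cells with growth followed by electrical impedance; hits lower the impedance growth signal relative to DMSO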
# Method in brief: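 22Rv1 cells in assay medium, growth tracked by electrical impedance; compounds eight-point 1:4 dilutions from 100 uM final, duplicate plates. Endpoint at 80 h; loss of signal versus DMSO.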
# [15] = molecular target: AR (gene 367) (UniProt P10275); test: ACEA_AR_agonist_80hr: ACEA Biosciences xCELLigence Real-Time Cell Analysis on Androgen Receptor Agonism for Proliferation (AID 2283783);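 further: hits increase impedance growth signal above DMSO baseline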
# Method in brief: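 Proliferation of 22Rv1 prostate cancer cells tracked by electrical impedance, endpoint taken at 80 hours after dosing. Eight-point 1:4 dilutions from 100 uM maximum final, duplicate; testosterone and MG132 as positive controls, assay media as negative.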
# Chain of Luciferin 4-monooxygenase (Photinus pyralis) (P08659 whole entry, looked up): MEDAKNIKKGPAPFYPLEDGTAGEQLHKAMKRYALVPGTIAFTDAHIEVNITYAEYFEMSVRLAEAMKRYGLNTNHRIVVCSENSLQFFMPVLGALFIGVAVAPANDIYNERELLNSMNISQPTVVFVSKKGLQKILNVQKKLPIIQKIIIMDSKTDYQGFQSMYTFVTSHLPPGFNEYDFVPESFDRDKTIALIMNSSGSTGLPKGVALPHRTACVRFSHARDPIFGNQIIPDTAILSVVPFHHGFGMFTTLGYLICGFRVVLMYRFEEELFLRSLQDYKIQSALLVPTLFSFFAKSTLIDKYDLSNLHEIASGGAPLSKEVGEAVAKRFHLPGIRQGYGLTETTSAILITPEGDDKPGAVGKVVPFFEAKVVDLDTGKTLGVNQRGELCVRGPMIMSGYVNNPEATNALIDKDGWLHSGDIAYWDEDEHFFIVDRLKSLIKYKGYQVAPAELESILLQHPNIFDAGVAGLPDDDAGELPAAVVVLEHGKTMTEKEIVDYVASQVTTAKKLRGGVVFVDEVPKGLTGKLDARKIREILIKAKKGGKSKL
# Chain of AR (gene 367) (P10275 whole entry, looked up): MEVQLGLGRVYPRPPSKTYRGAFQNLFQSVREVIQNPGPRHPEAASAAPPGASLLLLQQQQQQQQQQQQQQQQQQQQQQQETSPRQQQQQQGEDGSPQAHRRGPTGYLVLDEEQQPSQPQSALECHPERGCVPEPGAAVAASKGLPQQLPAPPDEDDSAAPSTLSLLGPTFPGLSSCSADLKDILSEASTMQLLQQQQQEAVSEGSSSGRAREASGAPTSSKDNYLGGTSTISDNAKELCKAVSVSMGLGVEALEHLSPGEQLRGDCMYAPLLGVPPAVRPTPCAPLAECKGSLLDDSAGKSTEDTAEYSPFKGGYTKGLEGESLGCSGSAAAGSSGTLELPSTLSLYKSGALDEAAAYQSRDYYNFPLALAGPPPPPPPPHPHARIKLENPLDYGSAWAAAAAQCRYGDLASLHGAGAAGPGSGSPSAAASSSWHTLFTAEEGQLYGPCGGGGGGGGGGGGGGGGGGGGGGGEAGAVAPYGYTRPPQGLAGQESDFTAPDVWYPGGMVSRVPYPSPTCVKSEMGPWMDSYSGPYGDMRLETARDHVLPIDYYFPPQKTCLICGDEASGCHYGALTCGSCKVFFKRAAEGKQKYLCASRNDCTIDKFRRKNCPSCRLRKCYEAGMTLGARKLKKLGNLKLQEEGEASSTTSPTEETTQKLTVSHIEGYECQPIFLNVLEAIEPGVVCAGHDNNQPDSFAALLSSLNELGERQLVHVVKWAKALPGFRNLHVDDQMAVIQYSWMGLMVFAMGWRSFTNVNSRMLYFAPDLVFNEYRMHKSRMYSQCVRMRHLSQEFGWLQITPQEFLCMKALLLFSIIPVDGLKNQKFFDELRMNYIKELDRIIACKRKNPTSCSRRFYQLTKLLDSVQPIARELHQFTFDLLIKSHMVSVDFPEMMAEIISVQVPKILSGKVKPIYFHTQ
# Chain of chicken Estrogen Receptor (ESR1), ESR1 (gene 396099) (P06212 whole entry, looked up, the tested form may be a part): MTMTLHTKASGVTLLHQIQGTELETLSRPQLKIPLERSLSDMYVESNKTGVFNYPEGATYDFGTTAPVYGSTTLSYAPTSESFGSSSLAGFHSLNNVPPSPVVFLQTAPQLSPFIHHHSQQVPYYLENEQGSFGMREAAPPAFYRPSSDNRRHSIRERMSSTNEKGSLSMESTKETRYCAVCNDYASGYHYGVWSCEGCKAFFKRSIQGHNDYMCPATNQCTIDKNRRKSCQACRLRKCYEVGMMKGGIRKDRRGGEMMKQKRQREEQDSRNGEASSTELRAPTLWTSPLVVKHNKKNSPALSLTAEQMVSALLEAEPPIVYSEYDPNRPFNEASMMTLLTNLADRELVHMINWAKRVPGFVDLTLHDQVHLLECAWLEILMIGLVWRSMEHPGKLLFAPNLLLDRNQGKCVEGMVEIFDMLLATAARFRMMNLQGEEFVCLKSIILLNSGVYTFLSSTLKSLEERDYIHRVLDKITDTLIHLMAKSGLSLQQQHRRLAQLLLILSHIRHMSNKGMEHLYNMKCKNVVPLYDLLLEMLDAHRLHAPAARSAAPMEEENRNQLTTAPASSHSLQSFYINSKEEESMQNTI
# Chain of zebrafish Estrogen Receptor (ESR1), esr1 (gene 259252) (P57717 whole entry, looked up, the tested form may be a part): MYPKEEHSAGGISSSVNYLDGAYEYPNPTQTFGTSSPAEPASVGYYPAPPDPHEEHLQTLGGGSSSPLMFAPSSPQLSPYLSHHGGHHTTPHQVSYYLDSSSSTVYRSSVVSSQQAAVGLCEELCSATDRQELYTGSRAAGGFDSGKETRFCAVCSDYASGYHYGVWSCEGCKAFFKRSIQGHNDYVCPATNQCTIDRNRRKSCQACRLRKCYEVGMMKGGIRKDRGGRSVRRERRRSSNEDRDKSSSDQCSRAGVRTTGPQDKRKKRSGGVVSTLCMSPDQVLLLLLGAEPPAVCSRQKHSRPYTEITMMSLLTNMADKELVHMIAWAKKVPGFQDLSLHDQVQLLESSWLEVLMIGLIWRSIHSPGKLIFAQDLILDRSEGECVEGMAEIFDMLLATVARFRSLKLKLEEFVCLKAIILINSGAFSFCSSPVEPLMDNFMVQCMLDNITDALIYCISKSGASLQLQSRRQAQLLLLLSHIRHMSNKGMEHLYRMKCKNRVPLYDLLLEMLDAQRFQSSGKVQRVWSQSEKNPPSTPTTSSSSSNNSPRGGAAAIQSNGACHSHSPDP
# Chain of Estrogen receptor (Homo sapiens) (P03372 whole entry, looked up, the tested form may be a part): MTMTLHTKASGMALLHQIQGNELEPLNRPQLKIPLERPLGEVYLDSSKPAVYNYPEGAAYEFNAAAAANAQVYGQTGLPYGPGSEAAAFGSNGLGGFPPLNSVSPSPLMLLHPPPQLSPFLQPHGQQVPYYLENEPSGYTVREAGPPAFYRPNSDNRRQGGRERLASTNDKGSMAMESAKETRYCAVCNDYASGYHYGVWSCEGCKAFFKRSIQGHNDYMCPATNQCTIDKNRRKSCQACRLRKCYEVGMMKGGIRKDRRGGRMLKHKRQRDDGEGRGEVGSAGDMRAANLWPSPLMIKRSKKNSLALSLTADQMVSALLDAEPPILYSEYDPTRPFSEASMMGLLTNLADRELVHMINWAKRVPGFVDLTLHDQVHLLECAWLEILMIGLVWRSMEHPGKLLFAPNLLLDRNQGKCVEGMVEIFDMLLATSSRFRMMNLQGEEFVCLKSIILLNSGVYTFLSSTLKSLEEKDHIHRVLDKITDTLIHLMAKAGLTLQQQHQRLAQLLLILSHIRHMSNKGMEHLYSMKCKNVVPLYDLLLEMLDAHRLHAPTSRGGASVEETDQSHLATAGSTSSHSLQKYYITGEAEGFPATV
smiles,measurement,setting,value
C=CCOC(=O)C(C)(C)OC(=O)c1cc(-n2c(=O)cc(C(F)(F)F)n(C)c2=O)ccc1Cl,AC50,[1],50.5 µM (active)
same,AC50,[2],50.5 µM (active)
CS(=O)(=O)c1ccc(C(=O)C2C(=O)CCCC2=O)c([N+](=O)[O-])c1,outcome,[3],inactive
same,outcome,[4],inactive
CSC(=O)c1c(C(F)F)nc(C(F)(F)F)c(C(=O)SC)c1CC(C)C,outcome,[5],inactive
same,outcome,[6],inactive
same,AC50,[7],32.3 µM (active)
same,AC50,[8],0.955 µM (active)
same,AC50,[2],37.4 µM (active)
same,outcome,[9],inactive
same,outcome,[10],inactive
same,AC50,[11],6.12 µM (active)
same,outcome,[12],inactive
same,AC50,[13],81.2 µM (active)
CCN(CC)c1nc(C)cc(OP(=S)(OC)OC)n1,outcome,[3],inactive
same,AC50,[1],87.1 µM (active)
same,AC50,[2],83.3 µM (active)
same,outcome,[13],inactive
CCC(C)n1c(=O)[nH]c(C)c(Br)c1=O (stereo not drawn),outcome,[1],inactive
same,outcome,[2],inactive
CN=C=S,outcome,[1],inactive
same,outcome,[2],inactive
COP(=O)(OC)O/C(C)=C/C(=O)N(C)C,outcome,[1],inactive
same,outcome,[2],inactive
CCNC(=O)NC(=O)C(C#N)=NOC,outcome,[3],inactive
same,outcome,[2],inactive
same,outcome,[13],inactive
same,outcome,[4],inactive
CC(C)N1C(=O)c2ccccc2NS1(=O)=O,outcome,[1],inactive
same,outcome,[2],inactive
same,outcome,[13],inactive
COC(=O)c1c(C(F)F)nc(C(F)(F)F)c(C2=NCCS2)c1CC(C)C,outcome,[1],inactive
same,outcome,[2],inactive
same,outcome,[14],inactive
CC(C)N1C(=O)N(c2ccccc2)CSC1=NC(C)(C)C,AC50,[1],28.9 µM (active)
same,AC50,[2],50 µM (active)
same,AC50,[13],89.6 µM (active)
same,AC50,[14],50 µM (active)
O=C1C2CC=CCC2C(=O)N1SC(Cl)(Cl)Cl (stereo not drawn),AC50,[1],24.5 µM (active)
same,AC50,[2],17.2 µM (active)
same,outcome,[4],inactive
CC(C)Nc1nc(Cl)nc(NC(C)C)n1,outcome,[2],inactive
same,outcome,[13],inactive
same,outcome,[4],inactive
C=C(C)CN(CC)c1c([N+](=O)[O-])cc(C(F)(F)F)cc1[N+](=O)[O-],AC50,[1],73 µM (active)
same,AC50,[2],50 µM (active)
Cn1c(-c2ccccc2)cc(-c2ccccc2)[n+]1C,AC50,[1],28.7 µM (active)
same,AC50,[2],41.7 µM (active)
same,AC50,[4],31.1 µM (active)
Cc1cc(C)nc(Nc2ccccc2)n1,outcome,[1],inactive
same,outcome,[2],inactive
same,outcome,[13],inactive
same,outcome,[4],inactive
Cc1ccc(N=CN(C)C=Nc2ccc(C)cc2C)c(C)c1,AC50,[1],14.5 µM (active)
same,AC50,[2],17.6 µM (active)
same,AC50,[13],50 µM (active)
O=C(Nc1ccccc1-c1ccc(Cl)cc1)c1cccnc1Cl,AC50,[1],61.3 µM (active)
same,AC50,[2],50 µM (active)
same,outcome,[13],inactive
same,outcome,[4],inactive
Nc1c(Cl)c(F)nc(OCC(=O)O)c1Cl,outcome,[1],inactive
same,outcome,[2],inactive
same,outcome,[15],inactive
same,outcome,[14],inactive
CNC(=O)N(C)c1nnc(C(C)(C)C)s1,outcome,[1],inactive
same,outcome,[2],inactive
same,outcome,[13],inactive
CCCC(=NOCC)C1=C(O)CC(CC(C)SCC)CC1=O (stereo not drawn),AC50,[1],79.5 µM (active)
same,outcome,[2],inactive
same,outcome,[13],inactive
CC(C)(C)C(=O)C(Oc1ccc(Cl)cc1)n1cncn1 (stereo not drawn),outcome,[1],inactive
same,outcome,[2],inactive
same,outcome,[4],inactive
